# The campaign covered roughly 310,000 compounds. About 14,000 (4.5%) showed an effect of 50% or more. The effect is printed as a negative number. The list comes from a sample in which strong results are over-represented; it also holds similar structures and randomly drawn compounds.
# Molecular target: human ether-à-go-go-related gene (hERG) potassium channel (human, UniProt Q12809)
# Assay: primary screen, population patch clamp on CHO cells stably expressing hERG; higher = less effect of the substance
# 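Further: peak tail current of the secondary pulse compared with the same well before compound.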
# Chain of human ether-à-go-go-related gene (hERG) potassium channel (Q12809 whole entry, looked up): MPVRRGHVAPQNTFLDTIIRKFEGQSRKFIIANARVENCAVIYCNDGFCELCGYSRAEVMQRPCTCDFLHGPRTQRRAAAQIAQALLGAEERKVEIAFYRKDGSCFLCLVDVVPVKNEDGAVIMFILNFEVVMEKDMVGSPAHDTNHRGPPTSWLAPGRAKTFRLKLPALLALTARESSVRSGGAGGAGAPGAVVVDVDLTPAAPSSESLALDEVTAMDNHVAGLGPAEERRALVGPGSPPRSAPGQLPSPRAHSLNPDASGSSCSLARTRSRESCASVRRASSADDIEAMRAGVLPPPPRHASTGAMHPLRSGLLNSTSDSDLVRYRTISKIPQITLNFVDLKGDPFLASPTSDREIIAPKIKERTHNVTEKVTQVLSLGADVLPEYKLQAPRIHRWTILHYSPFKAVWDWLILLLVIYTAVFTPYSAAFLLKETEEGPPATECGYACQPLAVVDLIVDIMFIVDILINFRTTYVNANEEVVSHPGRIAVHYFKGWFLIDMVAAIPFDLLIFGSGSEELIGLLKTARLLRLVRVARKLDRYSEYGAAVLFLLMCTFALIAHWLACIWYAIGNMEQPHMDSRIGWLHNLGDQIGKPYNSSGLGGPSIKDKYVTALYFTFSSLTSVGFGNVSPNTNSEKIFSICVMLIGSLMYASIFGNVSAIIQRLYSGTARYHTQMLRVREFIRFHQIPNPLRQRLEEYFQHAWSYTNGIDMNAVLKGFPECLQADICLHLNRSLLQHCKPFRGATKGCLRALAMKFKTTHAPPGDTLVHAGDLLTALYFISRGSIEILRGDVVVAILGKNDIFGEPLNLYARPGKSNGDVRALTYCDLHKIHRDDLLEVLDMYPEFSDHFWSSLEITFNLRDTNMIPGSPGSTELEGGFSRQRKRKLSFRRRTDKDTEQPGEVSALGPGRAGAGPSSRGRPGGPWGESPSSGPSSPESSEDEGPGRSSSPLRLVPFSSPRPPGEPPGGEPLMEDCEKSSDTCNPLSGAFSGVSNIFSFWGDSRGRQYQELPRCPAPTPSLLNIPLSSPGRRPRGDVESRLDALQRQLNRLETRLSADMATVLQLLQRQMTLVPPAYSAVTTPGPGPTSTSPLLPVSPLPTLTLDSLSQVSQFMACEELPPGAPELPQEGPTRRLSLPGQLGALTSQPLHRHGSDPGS
row,Structure (SMILES),"hERG current change (%, negative = inhibition) at 10uM"
1,CC(C)CCNC(=O)c1ccc(Cl)c(N)c1,18.9%
2,Cc1ccc(Nc2nc(NCCO)c3ccccc3n2)cc1C.Cl,-52.4%
3,CCOC(=O)C1(C)NC(c2ccco2)C2C(=O)N(C)C(=O)C21 (centres unmarked),13.6%
4,O=C(c1noc2c1CCCC2)N1CCC(CO)(Cc2ccccc2Cl)CC1,-22.9%
5,CCn1cc(C(=O)NC2CCCCCC2)c(=O)c2cc(S(=O)(=O)N3CCCCC3)ccc21,8.24%
6,C=CCC1Cc2c(Br)cccc2C(CC=C)N1 (centres unmarked),-7.3%
7,CNS(=O)(=O)c1ccc(Oc2ccc(S(=O)(=O)NC)cc2)cc1,13.2%
8,CC(C)C[C@H](NC(=O)N1CC(=O)Nc2ccccc21)C(=O)N[C@@H](Cc1ccccc1)C(=O)O,13.2%
9,CCOC(=O)N1CCC(N2Cc3cccc(C(=O)Nc4cccc(F)c4)c3C2=O)CC1,-72.1%
10,Cc1ccccc1C(=O)Nc1ccnn1C1CCN(C(=O)c2cnsn2)CC1,-30.4%
11,Cn1ncc2c(NCc3ccccc3)ncnc21,-11%
12,Cc1cc(C)c(C)c(OCCOCCNCc2ccccc2)c1.O=C(O)C(=O)O,-54.2%
13,O=C(CSc1nnc(-c2ccc(Cl)cc2)n1-c1ccc(Cl)cc1)N/N=C/c1ccco1,-41.7%
14,O=C(NC1CCSc2ccccc21)c1cccc([N+](=O)[O-])c1 (centres unmarked),-21.1%
15,c1ccc(-c2ccccc2OCCN2CCCC2)cc1,-26.6%
16,NC(=O)c1ccc(Oc2ccc(Cl)cc2)c([N+](=O)[O-])c1,12.6%
17,O=C(c1ccc(Cl)cc1)c1cnc(Nc2ccccc2Cl)s1,-1.11%
18,COc1cc(=O)[nH]c(SCc2c(F)c(F)c(F)c(F)c2F)n1,0.443%
19,CC(=O)Nc1cc(C(=O)N2CCN(C)CC2)ccc1Sc1ccc(C)cc1,-13.5%
20,CCN1CCCC1CNc1ncnc2c1[nH]c1ccc(Cl)cc12 (centres unmarked),-77.1%
21,Cc1cc(-n2c(C)cc(C(=O)COc3ccccc3[N+](=O)[O-])c2C)no1,-4.91%
22,CC(NC(=O)C1CCN(S(=O)(=O)c2cc([N+](=O)[O-])ccc2Cl)CC1)c1ccccc1 (centres unmarked),11.5%
23,CCOc1ccc(NCc2cccn2-c2nnc(N3CCC(C(=O)NCCCN4CC(C)CC(C)C4)CC3)s2)cc1 (centres unmarked),-66.2%

row,Structure (SMILES),"hERG current change (%, negative = inhibition) at 10uM"
1,COc1ccc(S(=O)(=O)N2CCN(c3ccccc3OC)CC2)cc1C(=O)N1CCCCC1,7.51%
2,CCCN(CC(=O)Nc1ccccc1OC)C(=O)Cc1ccc2c(c1)CCC2,-18.1%
3,COc1ccc(C(CNC(=O)c2cccc(Br)c2)N2CCCC2)cc1 (centres unmarked),-31.6%
4,CCOc1ccc(C(CC(=O)O)NC(=O)C23CC4CC(CC(C4)C2)C3)cc1OC (centres unmarked),30.2%
5,O=C(C1CCCN(S(=O)(=O)c2ccccc2)C1)N1CCN(c2ccccc2)CC1 (centres unmarked),-54.8%
6,Cc1ccc2c(C)nc(Nc3ncc4c(n3)CCCC4=O)nc2c1,-12.4%
7,COc1cccc(NC(=O)Cc2csc(NC(=O)Nc3ccccc3OC)n2)c1,18.2%
8,CCS(=O)(=O)Nc1ccc(-c2nnc(SCC(=O)c3ccc(NC(C)=O)c(OC)c3)o2)cc1,-23.8%
9,CC1Sc2ccc(S(=O)(=O)N3CCC(C(=O)NCc4ccc(Cl)cc4)CC3)cc2NC1=O (centres unmarked),-5.58%
10,COc1ccccc1COCC(O)CN1CCCCC1CO.O=C(O)C(=O)O (centres unmarked),18.6%
11,COC(=O)C1=C(C)N(CC2CC2)C(=NCc2cccc(Cl)c2)N[C@H]1c1ccccc1,-72.3%
12,CCn1c(SCCOc2ccc(Cl)cc2)nnc1-c1cccs1,-53.8%
13,Cl.O.O=C1Cc2ccccc2Sc2c(OCCN3CCCCC3)cccc21,-63.4%
14,Cc1cccnc1NC(=O)C1CCN(S(=O)(=O)c2ccc3c(c2)CCC(=O)N3)CC1,16.1%
15,Br.O=C(CN1CCSC1=NCc1ccccc1)c1ccccc1,-23.5%
16,COc1ccc(CN2CCN(Cc3ccc4cc(F)ccc4n3)CC2CCO)c(C)c1C (centres unmarked),-63.7%
17,Cc1cc(N2CCN(C)CC2)nc2ccccc12,-0.28%
18,O=C(C(=O)N1CCN(c2ccccc2)CC1)c1c[nH]c2ccccc12,4.09%
19,O=C(c1ccc(F)cc1)N1CCN(c2ccc(N3CCOCC3)nn2)CC1,-12%
20,Cl.OC(CNCc1ccncc1)c1ccccc1 (centres unmarked),6.97%
21,CC(C)=CCN1CCN(Cc2ccc(C#CC(C)(C)O)s2)CC1CCO (centres unmarked),-1.88%
22,CCN1CCCC1CNC(=O)Cn1cc2c(n1)CCC(C)C2 (centres unmarked),5.4%
23,Cc1c(C(=O)NNC(=O)c2ccncc2)oc2ccccc12,-5.92%

row,Structure (SMILES),"hERG current change (%, negative = inhibition) at 10uM"
1,CCOc1cc(S(=O)(=O)NCC2OCCc3ccccc32)c(OCC)cc1-n1cnnn1 (centres unmarked),-21.5%
2,CCOC(=O)c1nc2cc3n(c(CC(C)C)c-2c1C)CC(C)=C3C.Cl,-74%
3,CCOC(=O)N1CCC(NC(=O)CS(=O)(=O)Cc2nc(-c3cccc(Cl)c3)oc2C)CC1,-18.3%
4,CCN1CCN(C(=O)C2COc3ccccc3O2)CC1 (centres unmarked),-7.48%
5,CCc1ccccc1NC(=O)CSc1n[nH]c(C)c1[N+](=O)[O-],-8.12%
6,CCC1CCCCN1CCCNC(=O)c1ccc2nc(N3CCC(C)CC3)sc2c1 (centres unmarked),-64.5%
7,CCCC(=O)Nc1ccc(Cl)c(NC(=O)c2ccc([N+](=O)[O-])cc2Cl)c1,-51.2%
8,CC1CN(c2ccc([N+](=O)[O-])cc2Cl)CCN1S(C)(=O)=O (centres unmarked),-47.2%
9,CCOC(=O)c1cnn(-c2cc(C)c3ccccc3n2)c1N,-1.77%
10,CCOc1ccc2ncc(S(=O)(=O)c3ccccc3)c(N3CCN(c4ccccc4)CC3)c2c1,-2.21%
11,O=C(NCCN1CCN(c2ccccc2)CC1)Nc1ccc(Cl)cc1,-45.5%
12,O=C(Nc1ccc(S(=O)(=O)N2CCCC2)cc1)c1ccc(Br)o1,14.8%
13,CC(C)c1ccc(/C=C(\NC(=O)c2ccccc2)C(=O)NCCCn2ccnc2)cc1,-78.2%
14,O=S(=O)(Cc1ccccc1)NCC1CCCN(Cc2ccc(F)c(F)c2)C1 (centres unmarked),-44.2%
15,CCOC(=O)C(c1ccccc1)N1CCN(c2ccc(OC)cc2)CC1 (centres unmarked),4.91%
16,OCCOc1ccc(C2=NCCO2)cc1,-23.3%
17,NC(N)=NS(=O)(=O)c1ccc(NC(=S)NC(=O)c2ccncc2)cc1,2.9%
18,Cc1ccc(S(=O)(=O)CC(=O)Nc2ncc([N+](=O)[O-])s2)cc1,21.8%
19,O=C(NNC(=O)C1CC=CCC1C(=O)O)c1cccs1 (centres unmarked),16.2%
20,CCc1ccccc1NC(=O)N1C2CCCC1CC(NC(C)=O)C2 (centres unmarked),21.4%
21,CCOC(=O)c1c(NC(=O)CCS(=O)(=O)c2ccccc2)sc2c1CC(C)(C)NC2(C)C,-44.9%
22,Cn1c(-c2ccc(N)cc2)nc2ccccc21,-3.42%
23,CC(C)Oc1ccc(CN2CCC(n3nccc3NC(=O)CCc3ccccc3)CC2)cc1,-82.3%

row,Structure (SMILES),"hERG current change (%, negative = inhibition) at 10uM"
1,CCn1c(O)c(N=NC(=O)CNC(=O)/C=C/c2ccco2)c2ccccc21,0.357%
2,COc1c(Cl)cc(Cl)cc1C(=O)Nc1ccc(NC(=O)c2cccs2)cc1,13.2%
3,Cn1c(C(=O)NCCCN2CCCCC2)cc2sccc21,-49%
4,O=C(c1ccc(Cl)c(S(=O)(=O)N2CCCCCC2)c1)N1CCCC(C(F)(F)F)C1 (centres unmarked),-58.9%
5,COc1ccc(C(=O)C2CCCN(C(=O)CCc3ccccn3)C2)c(C)c1 (centres unmarked),-14.7%
6,O=C(C1CCCN(S(=O)(=O)c2ccc([N+](=O)[O-])cc2)C1)N1CCCCC1 (centres unmarked),-62%
7,CCCCOc1cccc(C(=O)NC(=S)Nc2cccc(NC(=O)c3ccccc3Cl)c2)c1,-8.49%
8,Cl.c1ccc(NNC2=NCCCCC2)cc1,8.92%
9,COc1ccc(-c2cc(C)nc(SCC(=O)c3cccc([N+](=O)[O-])c3)n2)cc1,0.439%
10,COP(=O)(OC)C(NS(=O)(=O)c1ccccc1)C(Cl)(Cl)Cl (centres unmarked),23.8%
11,Cn1c(=O)n(Cc2ccccc2)c(=O)c2c1nc1n2CCCN1Cc1ccccc1,-31.1%
12,COc1cc(C)c(CNc2cccc(C)c2)cc1C,2.74%
13,Cc1cc(O)c(C(C[N+](=O)[O-])c2ccc(Cl)cc2Cl)c(=O)o1 (centres unmarked),6.51%
14,O=C(COc1ccc(C(=O)NCCc2ccccc2)cc1)Nc1ccccc1,7.64%
15,CCCCC1(CCCC)C(=O)NC(=Nc2cccc(C)c2)NC1=O,0.0469%
16,CCc1ccccc1NC(=O)C1CCN(C(=O)N2CCOc3ccccc32)CC1,1.77%
17,CC(=O)/C=C(\C)N=Nc1c(O)[nH]c2ccccc12,5.48%
18,CN(C)CCCNc1cc(-c2ccccc2)nc2cc(-c3cccc(F)c3)nn12,-15.9%
19,O=C(NCc1ccccc1CN1CCCC1)c1cccc(S(=O)(=O)N2CCCC2)c1,-55.1%
20,Cl.OC(CNCCCN1CCCCC1)COc1ccccc1 (centres unmarked),-4.25%
21,O=C(COC(=O)C1(c2ccc(Cl)cc2)CCCC1)N1CCc2ccccc21,-1.16%
22,O=C(Nc1ccccc1Cl)N1CCN(c2ccc3nnc(-c4ccccc4)n3n2)CC1,-73.5%
23,C=CCc1ccc(OCCOc2cccc3ccc(C)nc23)c(OC)c1.O=C(O)C(=O)O,-6.6%

# Reference: article PMC4336329 (PLoS ONE, 2015)
